This is a sample that favours compounds with a hit; in the whole collection about 3.8% have one here.
ADAM10 inh – inhibits human ADAM10. inhibition, % at 7 µM. AID 720582. recombinant ADAM10, EDANS/DABCYL FRET peptide cleavage, 3 h. O14672. 370,000 tested, 0.62% active;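 active = inhibition above a per-campaign cutoff equal to the mean of compounds falling between control-based bounds plus 3 SD, cut at about 20% in these data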;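 also: 0% = DMSO wells while the 100% control is not disclosed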
KLK7 zymogen act – activators of human kallikrein-7 zymogen. P49862. purified proKLK7, EDANS-DABCYL substrate fluorescence; 100% is mature enzyme control, 0% vehicle. activation, % at 7 µM. 370,000 tested, 0.9% active;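 active = activation above the mean of all tested compounds plus 3 SD, computed per campaign excluding outliers beyond control limits, cut at about 13% in these data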
FGF22 binding-1 – shifts melting point of recombinant human FGF22 | AID 651658 | 340,000 tested, 1.5% active | recombinant FGF22 thermal shift, SYPRO orange fluorescence; percent of sucrose octasulfate shift, DMSO zero | activity (Tm shift, normalised), % at 9.99 µM;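 active = mean Tm shift, scaled 0 neutral to 100 positive control, at about 1.3% or above, every replicate too, limit read from the data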
rRNA inh HTS – selective bacterial rRNA inhibition in E. coli; E. coli WT GFP vs humanized-ribosome RFP mutants, fluorescence, 24 h; active compounds read low; DMSO median 0, no signal -100; 350,000 tested, 1.6% active; AID 720706; GFP signal change (wild-type ribosome), % (test concentration not listed);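 active = significant combined selectivity score with lowered wild-type GFP, culture density cut under 30%, mutant RFP and density less affected; inactive = any of these conditions unmet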
ADAM17 inh – inhibits human ADAM17; inhibition, % at 6.95 µM; 370,000 tested, 0.83% active; P78536; recombinant ADAM17, EDANS/DABCYL FRET peptide cleavage;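 active = inhibition above the mean of compounds lying between control limits plus 3 SD, set per campaign, cut at about 8.5% in these data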;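 also: 0% = DMSO-only wells as the low control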
Target sequence (P78536 215-824 limits assumed): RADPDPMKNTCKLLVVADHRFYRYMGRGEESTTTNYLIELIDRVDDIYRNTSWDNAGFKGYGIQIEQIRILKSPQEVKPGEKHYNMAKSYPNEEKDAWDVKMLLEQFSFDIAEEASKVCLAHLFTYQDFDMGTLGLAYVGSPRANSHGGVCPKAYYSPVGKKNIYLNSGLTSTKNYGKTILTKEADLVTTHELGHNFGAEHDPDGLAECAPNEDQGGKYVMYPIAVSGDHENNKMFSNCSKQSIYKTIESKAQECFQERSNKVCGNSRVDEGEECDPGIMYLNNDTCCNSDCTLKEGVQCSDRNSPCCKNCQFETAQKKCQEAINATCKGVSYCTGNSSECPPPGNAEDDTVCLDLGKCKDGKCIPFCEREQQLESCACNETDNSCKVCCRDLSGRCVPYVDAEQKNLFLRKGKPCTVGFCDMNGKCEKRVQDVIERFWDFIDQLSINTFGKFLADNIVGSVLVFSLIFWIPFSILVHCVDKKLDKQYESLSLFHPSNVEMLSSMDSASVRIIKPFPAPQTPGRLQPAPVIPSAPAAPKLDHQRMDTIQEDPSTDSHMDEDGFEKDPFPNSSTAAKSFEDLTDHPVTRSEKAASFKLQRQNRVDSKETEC
FGF22 binding-2 – binds human FGF22 shifting its melting temperature | shares compounds with FGF22 binding-1 | recombinant FGF22 thermal shift, SYPRO orange fluorescence | thermal shift activity, °C (ΔTm) at 38 µM | 1,000 tested, 2% active | AID 720646;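 active = fitted rise in melting shift crosses a set limit at or below the top valid dose tested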
FGF22 TSA – binders of human FGF22 by thermal shift; shares compounds with FGF22 binding-1; Thermal shift assay, SYPRO orange, melting temperature shift; Tm shift (activity), % at 38 µM; 50 tested, under 10 active;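 active = compounds whose fitted dose curve of melting temperature shift rises past a set threshold within the tested doses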
SYPRO no-protein – compound-only SYPRO artifact for FGF22 binders; shares compounds with FGF22 binding-1; compound-only SYPRO orange thermal shift counter-screen, no protein; AC50, µM (titrated, usually from 38 µM); 1,000 tested, 2% active; AID 743019;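 active = rising signal whose fitted curve reaches the 0.54 level within the top valid dose, showing a melting point, actives reach about 13 µM in these data; inactive = the rest, including activity in the opposite direction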; also: value is where the raw curve crosses a fixed level and not half-maximal
Numbers without * were called inactive; i = inactive; . = no result given; ! = a repeat was not active; [ ] = remark or other dose.

SMILES	ADAM10 inh	KLK7 zymogen act	FGF22 binding-1	rRNA inh HTS	ADAM17 inh	FGF22 binding-2	SYPRO no-protein	others
CCn1c(=O)[nH]c(=O)c2c(N)c(C(=O)c3cc(F)ccc3F)sc21	-5	0	28*	-1	-5	-0.096	i
CCCn1c(C(C)Nc2nc(-c3cccc(Br)c3)cs2)nc2ccccc21 (stereo unspecified)	9	0	0	6	1	.	.
C[C@H](CO)N1C[C@H](C)[C@@H](CN(C)C(=O)Nc2ccc(C(F)(F)F)cc2)Oc2ccc(NC(=O)Nc3ccc(F)cc3)cc2CC1=O	.	.	0	0	.	.	.
Cc1cc(C)cc(NS(=O)(=O)c2cc3[nH]c(=O)c(=O)[nH]c3cc2C)c1	-26	-1	1.7*	7	-4	0.031	i
CCOC(=O)c1cc(-c2ccccc2)nc2nc(N3CCCCC3)sc12	-195	-20	.	.	-57	.	.
Cc1[nH]ccc(=O)c1OCc1c(Cl)cccc1Cl	-4	0	.	.	-2	.	.
C[C@@H]1CN([C@H](C)CO)S(=O)(=O)c2ccc(C#CC3CCCC3)cc2O[C@@H]1CN(C)Cc1cncnc1	.	.	.	-20	.	.	.
O=C(c1cccc(NC2=NC3CS(=O)(=O)CC3S2)c1)N1CCN(c2ncccn2)CC1 (stereo unspecified)	-25	0	12*	5	-1	-0.25	i
O=C(O)c1cc(=O)c2ccccc2[nH]1	-24	0	0	.	-4	.	.
CC(=O)c1ccc(NC(=O)c2noc(C(C)C)c2[N+](=O)[O-])cc1	4	-1	1.7*	2	-11	0.13	i
O=C(Nc1nccs1)[C@@H]1[C@@H](CO)[C@@H]2Cn3c(cccc3=O)[C@@H]2N1C(=O)C1CCCCC1	.	.	0	0	.	.	.
CCS(=O)(=O)NCCNc1ccc([N+](=O)[O-])cc1	-12	0	1.5*	-10	2	-0.069	i
O=C(Nc1cccc(F)c1)N1C[C@@H]2[C@H](c3ccccc31)[C@H](CO)N2C(=O)c1cccnc1	.	.	1.4*	-5	.	0.2[42 µM]	i
CC(C)(C)c1ccc(C2CC2C(=O)N/N=C\c2ccc[nH]2)cc1 (stereo unspecified)	1	1	2.0*	-12	-2	-0.039	i
Cc1ccc(Cl)cc1N1CCN(C(=O)Cc2c(C(=O)O)[nH]c3ccc(Cl)cc23)CC1	0	1	7.4*	-11	-1	0.23	i
N#Cc1ccc(CCc2ccccc2)[nH]c1=O	-311	2	0	9	-88	.	.
C/C=C/c1ccc2c(c1)O[C@@H](CN(C)C(=O)Nc1cc(F)ccc1F)[C@H](C)CN([C@H](C)CO)S2(=O)=O	.	.	0	-6	.	.	.
C[C@H]1CN([C@@H](C)CO)C(=O)c2cccc(NC(=O)Nc3ccc4c(c3)OCO4)c2O[C@@H]1CN(C)Cc1ccc(Oc2ccccc2)cc1	.	.	0	0	.	.	.
CC1CCc2nc3ccccc3c(C(=O)OCC(=O)N(C)C3CCS(=O)(=O)C3)c2C1 (stereo unspecified)	-13	0	0	-6	-10	.	.
O=C(Nc1ccc(S(=O)(=O)Nc2ccccn2)cc1)c1cccc([N+](=O)[O-])c1	0	1	36*	5	-2	0.11	i
Cc1nc(Oc2ccccc2)c2ccsc2n1	2	-1	1.4*	4	-3	-0.015	i
Nc1ccc(C(=O)N/N=C/c2c[nH]c3ccccc23)cc1	-7	0	2.7*	-3	-2	0.15	i	FGF22 TSA=0
CC1=Nc2cc(C(=O)NCCCN3CCOCC3)ccc2Sc2c(C)ccc(C)c21	-4	0	0	-2	0	.	.
C[C@H]1CN([C@@H](C)CO)S(=O)(=O)c2ccc(-c3cccc(F)c3)cc2O[C@H]1CN(C)C(=O)Nc1cc(F)ccc1F	.	.	1.4*	-9	.	0.17	i
O=C(C[C@@H]1CC[C@@H]2[C@H](COC[C@@H](O)CN2S(=O)(=O)c2cccc(F)c2)O1)Nc1ccc(-c2ccccc2)cc1	.	.	1.8*	3	.	0.07[42 µM]	i
SMILES	ADAM10 inh	KLK7 zymogen act	FGF22 binding-1	rRNA inh HTS	ADAM17 inh	FGF22 binding-2	SYPRO no-protein	others
CCCCc1cc(=O)oc2cc(C)cc(OC(C)C(=O)NCc3ccccn3)c12 (stereo unspecified)	-169	-6	0	-3	-44	.	.
COc1ccc(/C=C/C(=O)c2ccc([N+](=O)[O-])o2)cc1OC	-9	0	0	-4	-7	.	.
CCc1ccc(NC(=S)/N=C(\N)Nc2nc(C)c3cc(CC)ccc3n2)cc1	5	-1	0	-13	-5	.	.
COCC(=O)Nc1ccc2c(c1)C(=O)N(C)[C@H]1CC[C@H](CC(=O)Nc3cn(C)nc3C)O[C@@H]1CO2	.	.	.	1	.	.	.
CCC(=O)Nc1ccc2c(c1)C(=O)N(C)C[C@H](OC)[C@@H](C)CN(C(=O)CC)[C@@H](C)CO2	.	.	1.5*	1	.	0.13[42 µM]	i
O=C(c1ccccc1F)N1CC(=O)N2[C@@H](CO)[C@H](c3ccc(-c4ccc(F)cc4)cc3)[C@@H]2C1	.	.	1.8*	-3	.	0.14[42 µM]	i
Cc1cc(C)c(C)c(S(=O)(=O)Nc2ccccc2C(=O)O)c1C	-15	1	1.4*	-32	-2	0.15	i
Cc1cnc(C(=O)Nc2ccc(C)c(S(=O)(=O)N3CCCCC3)c2)cn1	-12	0	0	10	-1	.	.
COc1ccc(CN(C)C[C@H]2OCCCC[C@H](C)Oc3ccc(NS(=O)(=O)c4ccc(F)cc4)cc3C(=O)N([C@@H](C)CO)C[C@H]2C)cc1	.	.	0	6	.	.	.
O=C(Nc1ccc(F)cc1)N[C@H]1CC[C@@H](CCn2cc(-c3ccccc3F)nn2)O[C@H]1CO	.	.	1.4*	-12	.	-0.079	i
COCCNC(=O)CCc1nnc2ccc(N3CCC(C)CC3)nn12	0	0	1.6*	2	-3	0.037	i
CC(C)C#Cc1cnc2c(c1)C(=O)N([C@@H](C)CO)C[C@H](C)[C@@H](CN(C)Cc1ccc3c(c1)OCO3)O2	.	.	0	5	.	.	.
CCCCNC(=O)C1c2cc(OC)c(OC)cc2C(=O)N(C)C1c1cccs1 (stereo unspecified)	-5	0	3.6*	5	-3	-0.059	i
NC(=O)c1ccsc1NC(=O)COC(=O)Cc1c[nH]c2ccccc12	-4	-1	1.8*	-18	-4	.	i

Screening data (PubChem)
